Only some compounds are listed: those with a hit (about 2.4% of all), similar ones and a draw of the others.
Cruzain inh Det: qHTS Assay for Promiscuous and Specific Inhibitors of Cruzain (with detergent); Cruzipain (Trypanosoma cruzi), P25779; hit rate 0.43% among 200,000; purified cruzain, Z-FR-AMC fluorescence, 0.01% Triton; Potency, µM, actives largely listed as inhibitors; also: nearly all actives have a fitted effect of over 40% in size
Target sequence (P25779 123-467 limits assumed): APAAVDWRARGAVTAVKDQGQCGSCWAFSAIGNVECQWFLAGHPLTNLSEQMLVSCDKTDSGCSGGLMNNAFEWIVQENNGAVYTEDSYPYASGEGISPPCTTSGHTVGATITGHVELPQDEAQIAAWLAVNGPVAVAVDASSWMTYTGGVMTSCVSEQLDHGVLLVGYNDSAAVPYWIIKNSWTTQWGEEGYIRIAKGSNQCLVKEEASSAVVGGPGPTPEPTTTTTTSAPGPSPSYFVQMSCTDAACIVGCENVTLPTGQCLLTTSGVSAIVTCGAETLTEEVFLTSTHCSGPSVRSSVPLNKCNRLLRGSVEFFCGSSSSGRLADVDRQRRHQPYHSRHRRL
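Detergent-containing arm of a paired screen for aggregation-based inhibition: 0.01% Triton X-100 present. Cruzain at 1.5 nM cleaved 2 uM Z-FR-AMC at pH 5.5 with 5 mM DTT; AMC fluorescence gain over 60 s measured activity.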
Cruzain inh noDet: qHTS Assay for Promiscuous and Specific Inhibitors of Cruzain (without detergent); AID 1476, 2009; Cruzipain (Trypanosoma cruzi), P25779; Potency, µM, most hits filed as inhibitors; purified cruzain, Z-FR-AMC fluorescence, no detergent; hit rate 2.3% among 200,000; also: nearly all actives have a fitted effect of over 40% in size
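Purified cruzain at 1.5 nM, pre-incubated 15 min with compound at room temperature in 100 mM sodium acetate pH 5.5, 5 mM DTT, 0.00005% Triton X-100. Reaction started with 2 uM Z-FR-AMC; AMC fluorescence increase over 60 s gives rate.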
Numbers stand for hits. Calls follow the shape of the dose curve; as a rule, active = well fitted curve in the direction sought with a large enough effect; inconclusive = small, poorly fitted or top-dose-only effect, or another doubt; inactive = no such curve, though single readings can be large; an effect the other way counts as inactive or inconclusive.

`CC(C)Cc1ccc(C(C)C(=O)OCC(=O)c2c[nH]c3ccccc23)cc1` (configuration not stated) gave Cruzain inh Det inactive and Cruzain inh noDet inactive.
Screening Cc1nc(CC(=O)Nc2ccc(N(C)C)cc2)cs1 returned Cruzain inh Det inactive and Cruzain inh noDet inactive.
For C=CCCC(=O)Nc1nc(C)c(-c2csc(Nc3cc(OC)ccc3OC)n2)s1 the results were Cruzain inh Det inactive and Cruzain inh noDet inconclusive.
For O=C1N/C(=C/c2cccn2-c2ccccc2)C(=O)N1Cc1ccccc1F the results were Cruzain inh Det inactive and Cruzain inh noDet inactive.
CCNC(=O)COC(=O)CNC(=O)c1cc(Cl)cc([N+](=O)[O-])c1 was read as Cruzain inh Det 7.9µM and Cruzain inh noDet 7.9µM.
Screening Cc1ccc2nc(-c3ccc(NC(=O)COC(=O)c4ccc(Br)o4)cc3)sc2c1 returned Cruzain inh Det inactive and Cruzain inh noDet 13µM.
CNC(=O)CN(c1ccc2c(c1)OCCO2)S(C)(=O)=O was read as Cruzain inh Det inactive and Cruzain inh noDet inactive.
For O=C(COc1ccc2oc(-c3ccccc3)cc(=O)c2c1)Nc1ccccc1 the results were Cruzain inh Det inactive and Cruzain inh noDet 32µM.
Screening CC(=O)Nc1ccc2c(c1)nc(CCNC(=O)c1ccccc1)n2C returned Cruzain inh Det inactive and Cruzain inh noDet inactive.
Screening COC(=O)N1CCC2(CCCN(c3ccc(-c4ccccc4)cc3)C2)CC1 returned Cruzain inh Det inactive and Cruzain inh noDet inactive.
`O=C(NCc1ccco1)C(Cc1ccccc1)N1C(=O)C2C3C=CC(C3)C2C1=O` (configuration not stated) gave Cruzain inh Det 25µM and Cruzain inh noDet inactive.
COc1cc(-c2cc(OC)c3c(C)oc(C)c3c(=O)c2)ccc1OC(=O)c1ccccc1Cl was read as Cruzain inh Det inactive and Cruzain inh noDet inactive.
For CC1CCCC(NC2CCCCNC2=O)C1 (configuration not stated) the results were Cruzain inh Det inactive and Cruzain inh noDet inactive.
For Cc1cc(C(=O)CSc2nnc(-c3ccccc3F)o2)c(C)n1Cc1cccs1 the results were Cruzain inh Det inactive and Cruzain inh noDet inactive.
Screening O=C(NCc1ccco1)c1cnccn1 returned Cruzain inh Det inactive and Cruzain inh noDet inactive.
Screening CCOc1ccc(NC(=O)C(C)Sc2nnnn2C)cc1 (configuration not stated) returned Cruzain inh Det inactive and Cruzain inh noDet inactive.
Screening CC(Sc1nnc(NC2CCCCC2)s1)C(=O)Nc1ccc2c(c1)C(=O)c1ccccc1C2=O (configuration not stated) returned Cruzain inh Det inactive and Cruzain inh noDet 16µM.
For O=C(CSc1nnc(-c2ccc(F)cc2)o1)c1ccc2c(c1)OCCO2 the results were Cruzain inh Det inactive and Cruzain inh noDet 13µM.
For CCN1CC(O)=C(c2nc3ccccc3s2)C1=N the results were Cruzain inh Det inactive and Cruzain inh noDet inactive.
For C/C(=N/NC(=O)c1cccs1)c1ccc(NC(=O)COc2ccc(Cl)cc2Cl)cc1 the results were Cruzain inh Det inactive and Cruzain inh noDet inconclusive.
For CC(C)CNC(=O)COC(=O)CNC(=O)c1cc(Cl)cc([N+](=O)[O-])c1 the results were Cruzain inh Det 10µM and Cruzain inh noDet 7.9µM.
Screening COc1ccc(C)cc1-n1nnnc1SCC(=O)c1ccc2c(c1)OCCO2 returned Cruzain inh Det inactive and Cruzain inh noDet 25.1µM.
For COc1ccc(SCc2cc(=O)c3cc(Cl)ccc3[nH]2)cc1 the results were Cruzain inh Det inactive and Cruzain inh noDet inactive.
`COc1ccc(O)c(/C=N\NC(=O)CCn2nnc3ccccc32)c1` gave Cruzain inh Det inactive and Cruzain inh noDet inactive.
For Cc1ccccc1NC(=O)c1c(C)[nH]c(=S)c(C#N)c1-c1ccco1 the results were Cruzain inh Det inactive and Cruzain inh noDet inactive.
COc1cccc(-c2nc(NCc3ccccc3OC)c3ccccc3n2)c1 was read as Cruzain inh Det inactive and Cruzain inh noDet inactive.
`CCCCCCCCCCCCCCCC(O)C(N)CO` (configuration not stated) gave Cruzain inh Det 17.8µM and Cruzain inh noDet inconclusive.
`Cc1cc(N2CCN(S(=O)(=O)c3ccccc3)CC2)c2ccccc2n1` gave Cruzain inh Det inactive and Cruzain inh noDet inactive.
`COc1ccccc1N1CCN(S(=O)(=O)Cc2ccccc2Cl)CC1` gave Cruzain inh Det inactive and Cruzain inh noDet inactive.
For COc1cc(OC)c(N(C)S(=O)(=O)c2cccc(C(=O)OCC(=O)c3c[nH]c4ccccc34)c2)cc1Cl the results were Cruzain inh Det inactive and Cruzain inh noDet 10µM.
`Cc1ccc(C(=O)NC(=S)NNS(=O)(=O)c2ccc(C)cc2)cc1` gave Cruzain inh Det inconclusive and Cruzain inh noDet inactive.
Screening O=c1cc(CN2CCN(c3cccc(Cl)c3)CC2)c2cc(O)c(-c3ccccc3)cc2o1 returned Cruzain inh Det inactive and Cruzain inh noDet 7.9µM.
`COc1ccc(NC(=O)c2ccc3c(c2)c(C)c(C)n3Cc2ccc(F)cc2)cc1` gave Cruzain inh Det inactive and Cruzain inh noDet inconclusive.
COc1ccc2nc(NC(=O)C3CCN(S(=O)(=O)c4cccs4)CC3)sc2c1 was read as Cruzain inh Det inactive and Cruzain inh noDet inconclusive.
Screening O=c1nc(-c2ccccc2)n(-c2ccccc2)[nH]1 returned Cruzain inh Det inactive and Cruzain inh noDet inactive.
`Cc1ccc2oc(-c3cccc(NC(=O)c4ccc(Br)o4)c3)nc2c1` gave Cruzain inh Det inactive and Cruzain inh noDet inactive.
O=C(CSc1nnc(-c2ccco2)o1)c1ccccc1 was read as Cruzain inh Det inactive and Cruzain inh noDet 15.8µM.
Screening Cc1ccccc1Cn1c(SCc2ccc(C(=O)NCCc3ccccc3)cc2)nc2ccncc21 returned Cruzain inh Det inactive and Cruzain inh noDet inactive.
For CC(C)Sc1nc(SCC(=O)NCc2ccco2)c2c3c(sc2n1)COC(C)(C)C3 the results were Cruzain inh Det 25µM and Cruzain inh noDet 25µM.
`CCc1c(C)nc2ncnn2c1NCCc1ccc(OC)c(OC)c1` gave Cruzain inh Det inactive and Cruzain inh noDet inactive.
`Cc1cccc(CS(=O)(=O)c2nnc([C@H](Cc3ccccc3)NC(=O)OC(C)(C)C)o2)c1` gave Cruzain inh Det 16µM and Cruzain inh noDet 16µM.
CN(c1ccccc1)S(=O)(=O)c1ccc(Cl)c(C(=O)Nc2nc3ccccc3[nH]2)c1 was read as Cruzain inh Det inactive and Cruzain inh noDet inconclusive.
For O=C(Nc1nc2cc(Cl)ccc2s1)C1CCCN(S(=O)(=O)c2cccc3cccnc23)C1 (configuration not stated) the results were Cruzain inh Det inactive and Cruzain inh noDet 25µM.
C=CCn1c(COc2ccc(F)cc2)nnc1SCC(=O)N1CC(=O)Nc2ccccc21 was read as Cruzain inh Det inactive and Cruzain inh noDet inactive.
For CCn1c(COc2ccc(Cl)cc2)nnc1SCc1ccc(C#N)cc1 the results were Cruzain inh Det inactive and Cruzain inh noDet inactive.
`O=C(COC(=O)CNC(=O)c1ccc(Cl)cc1)Nc1ccc2c(c1)OCCO2` gave Cruzain inh Det 14.1µM and Cruzain inh noDet 10µM.

Screens deposited in PubChem BioAssay by National Center for Advancing Translational Sciences (NCATS).
